Inconclusive results are not listed. Active and inactive are the calls of the source. Unless noted, the call rests on the fitted dose curve; in most records, active means well fitted cell-killing curve with a large enough effect; inconclusive means small, poorly fitted or top-dose-only effect; inactive means flat fitted curve, though single readings scatter.

The nature of assay [1]: Cell Viability - LYMP2-020 (AID 986).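 Further: series mostly up to about 92 µM; plate controls were DMSO only for no effect and tetraoctylammonium bromide at 92 µM for full effect; nearly all actives have a fitted effect of over 55% in size.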 In short, it runs like this: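 Human lymphoblastoid LYMP2-020 cells (2500/well) preincubated 5 h at 37 C, then treated 24 h at 37 C. Viability measured as intracellular ATP by CellTiter-Glo luminescence after 30 min at room temperature; AC50 from Hill fits.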
Assay [2] in a line: Cell Viability - LYMP2-022 (AID 987).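 Further: 0% = DMSO alone and full effect = tetraoctylammonium bromide at 92 µM; nearly all actives have a fitted effect of over 55% in size.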 In short, it runs like this:
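LYMP2-022 lymphoblastoid cells (2500/well, complete medium) were treated with compounds for 24 hours at 37 C; intracellular ATP was then read by CellTiter-Glo luminescence after 30 min at room temperature. AC50 values were derived from Hill-equation fits.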

The nature of assay [3]: Cell Viability - LYMP2-024 (AID 988).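 Further: plate controls were DMSO only for no effect and 92 µM tetraoctylammonium bromide for full effect; nearly all actives have a fitted effect of over 60% in size.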 The method in brief:
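Human lymphoblastoid LYMP2-024 cells (2500/well) rested 5 hr, then treated with compound for 24 hr at 37 C in complete medium. Viability was measured as intracellular ATP by CellTiter-Glo luminescence. AC50 values came from Hill-equation fits.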

Assay [4] is described as follows: Cell Viability - LYMP2-026 (AID 989). Further: on the % scale 0 is the no-effect control and ±100 the full control effect; nearly all actives have a fitted effect of over 50% in size. In short, it runs like this:
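Human lymphoblastoid LYMP2-026 cells, 2500/well, exposed to compound 24 h at 37 C in complete medium. Viability as intracellular ATP by CellTiter-Glo luminescence; AC50 from Hill fits of qHTS concentration-response.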

Assay [5] in a line: Cell Viability - LYMP1-002 - Assay at 24 hr (AID 993). Further: on the % scale 0 is the no-effect control and ±100 the full control effect. In short, it runs like this:
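Human lymphoblastoid LYMP1-002 cells (2500/well) treated 24 h at 37 °C; viability as intracellular ATP by CellTiter-Glo luminescence. Tetraoctylammonium bromide as positive control; AC50 from Hill-equation fits of qHTS concentration-response.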

Assay [6] is described as follows: Cell Viability - LYMP1-002 - Assay at 40 hr (AID 994).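 Further: 0% = DMSO only and full inhibition = 92 µM tetraoctylammonium bromide; nearly all actives have a fitted effect of over 60% in size.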 The method in brief: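 LYMP1-002 human lymphoblastoid cells (2500/well, complete medium) were treated with compounds for 40 hr at 37 C. Intracellular ATP was measured by CellTiter-Glo luminescence, and AC50 values came from Hill-equation fits of concentration-response data; tetraoctylammonium bromide was the positive control.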

The nature of assay [7]: qHTS Assay for Identification of Small Molecule Inducers of Hypoxia Response (AID 2120; active means well fitted curve in the direction sought with a large enough effect in the signal ratio, with a control signal flat, not every such curve was filed as active; the % refers to the signal ratio; further: 0% is about no effect). The method in brief:
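HRE-bla ME-180 cells in Opti-MEM with 0.5% dialyzed FBS, pre-plated 4-5 h, then compound titration for 17 h at 37 degrees Celsius. CCF4 loaded 2.5 h at room temperature; 460/530 nm ratio gave %Activity and AC50 for induction.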

Assay [8] addresses Estrogen receptor (Homo sapiens) (UniProt P03372). The experiment in a line: qHTS assay for small molecule agonists of estrogen receptor alpha signaling (AID 588514; calls by dose curve;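 further: 0% = vehicle only and 100% = reference agonist; nearly all actives have a fitted effect of over 70% in size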). In short, it runs like this:
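ER-alpha-UAS-bla GripTite HEK293 cells, 5000/well in 2% charcoal/dextran-stripped FBS medium, treated with compound titrations 18 h at 37 C. CCF4 beta-lactamase read by fluorescence after 2 h RT; normalised to 20 nM 17-beta-estradiol (100%) and DMSO (0%), Hill fit for EC50 and efficacy.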
Background: qHTS replaces the single test concentration by a dilution series.

Assay [9] deals with Bile acid receptor (Homo sapiens) (UniProt Q96RI1). The experiment in a line: qHTS assay for small molecule antagonists of farnesoid X receptor signaling (AID 588526; calls by dose curve; further: on the % scale 0 is the no-effect control and ±100 the full control effect). The method in brief: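 Antagonist mode: titrated compounds tested against chenodeoxycholic acid stimulation (normalized to 50 uM CDCA and DMSO) in GeneBLAzer HEK293T cells for 16 h. Beta-lactamase read by CCF4 fluorescence; IC50 from Hill fits.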

For assay [10], the target named is Glucocorticoid receptor (Homo sapiens) (UniProt P04150). Put plainly: qHTS assay for small molecule antagonists of glucocorticoid receptor signaling (AID 588533; active means well fitted inhibition curve with a large enough effect in the signal ratio, with a control signal flat, not every such curve was filed as active; the % refers to the signal ratio; further: on the % scale 0 is the no-effect control and ±100 the full control effect). The method in brief: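 Antagonist-mode qHTS: compound titrations added to GRE-bla HeLa cells, then dexamethasone 2 nM final; 18 h, 37 C. CCF4 FRET fluorescence normalized to dexamethasone and DMSO; IC50 from Hill fit.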

A short description of assay [11]: qHTS assay for small molecule antagonists of peroxisome proliferator-activated receptor delta signaling (AID 588535; active means well fitted inhibition curve with a large enough effect in the signal ratio, with a control signal flat, not every such curve was filed as active; the % refers to the signal ratio;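 on max response: cells co-treated with a PPAR-delta agonist as stimulator during compound exposure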). As to conditions: HEK293T PPARd-UAS-bla, beta-lactamase FRET ratio, 18 h; 460 nm channel. The method in brief: (§1)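 Antagonist-mode beta-lactamase reporter (GeneBLAzer PPAR-delta-UAS-bla) in HEK293T cells, 2% charcoal/dextran FBS, 4000 cells/well. Compound titrations, 18 h at 37 C; CCF4 ratio read, IC50 and efficacy from Hill fits.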

Assay [12] addresses Peroxisome proliferator-activated receptor delta (Homo sapiens) (UniProt Q03181). Described as above. In short, it runs like this:
as §1

The target of assay [13] is Peroxisome proliferator-activated receptor gamma (Homo sapiens) (UniProt P37231). The experiment in a line: qHTS assay for small molecule agonists of peroxisome proliferator-activated receptor gamma signaling (AID 588536; active means well fitted curve in the direction sought with a large enough effect in the signal ratio, with a control signal flat, not every such curve was filed as active; the % refers to the signal ratio;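 further: 0% = DMSO basal wells and 100% = rosiglitazone at 2 µM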). In short, it runs like this: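 GeneBLAzer PPAR-gamma-UAS-bla HEK293 cells in 1% charcoal/dextran-treated FBS medium were treated 16 h at 37 C with compounds. Beta-lactamase activity was read by CCF4 ratio (460/530 nm). Response was normalized to 2 uM rosiglitazone (100%) and DMSO, then Hill-fitted for EC50 and efficacy.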

Assay [14] addresses Vitamin D3 receptor (Homo sapiens) (UniProt P11473). The experiment in a line: qHTS assay for small molecule antagonists of vitamin D receptor signaling (AID 588541; calls by dose curve;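 further: receptor activated by calcitriol during compound treatment; series mostly up to about 77 µM; on the % scale 0 is the no-effect control and ±100 the full control effect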). In short, it runs like this:
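VDR-UAS-bla HEK293T cells in 2% charcoal-stripped FBS were stimulated with 1-alpha,25-dihydroxyvitamin D3 (3 nM final) plus compound for 16 h at 37 C. The beta-lactamase CCF4 readout was normalized to 50 nM agonist and DMSO, and Hill fits gave IC50.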

For assay [15] the target is unchanged. Put plainly: qHTS assay for small molecule agonists of vitamin D receptor signaling (AID 588543; calls by dose curve;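 further: 0% = DMSO basal and 100% = reference agonist control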). The method in brief: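 β-lactamase reporter, VDR-UAS-bla HEK293T, agonist mode. Cells plated 5 h at 37 °C, compound titration 16 h at 37 °C, CCF4 dye 2 h RT, ratio 460/530 nm. Hill fit → EC50, efficacy vs 50 nM 1α,25-(OH)2D3.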
Assay [16] addresses Glucocorticoid receptor (Homo sapiens) (UniProt P04150). The experiment in a line: qHTS assay for small molecule agonists of glucocorticoid receptor signaling (AID 588532; active means well fitted curve in the direction sought with a large enough effect in the signal ratio, with a control signal flat; the % refers to the signal ratio;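 further: 100% = dexamethasone at 0.1 µM and 0% = DMSO only wells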). Conditions: HeLa MMTV-bla, beta-lactamase ratio, agonist, 18 h; stronger effect = higher value; percent of dexamethasone control, DMSO zero. The method in brief:
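Cells were plated and rested 3-5 h at 37 C, compounds were added in titration and incubated 18 h, then CCF4 substrate was loaded for 2 h at RT before reading blue/green fluorescence. EC50 came from Hill-equation fitting.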

Assay [17] addresses Peroxisome proliferator-activated receptor gamma (Homo sapiens) (UniProt P37231). The experiment in a line: qHTS assay for small molecule antagonists of peroxisome proliferator-activated receptor gamma signaling (AID 588537; active means well fitted inhibition curve with a large enough effect in the signal ratio, with a control signal flat, not every such curve was filed as active; the % refers to the signal ratio;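 further: reporter cells co-stimulated with 50 nM rosiglitazone agonist during compound treatment; % of control where 0% means no effect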). The method in brief: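 PPARγ-UAS-bla HEK293 cells (3000/well) in 1% charcoal/dextran-stripped FBS are treated with compound, then stimulated with 50 nM rosiglitazone for 16 h at 37 °C. Read-out is CCF4 β-lactamase fluorescence after 2 h at RT. IC50 comes from Hill fits normalised to rosiglitazone and DMSO.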

Assay [18] has as its target Estrogen receptor (Homo sapiens) (UniProt P03372). The experiment in a line: qHTS assay for small molecule antagonists of estrogen receptor alpha signaling (AID 588513; active means well fitted curve in the direction sought with a large enough effect in the signal ratio, with a control signal flat, not every such curve was filed as active; the % refers to the signal ratio; further: on the % scale 0 is the no-effect control and ±100 the full control effect). In short, it runs like this:
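Beta-lactamase reporter, antagonist mode, HEK 293 GripTite cells; 0.5nM E2 stimulus, 18 h, 37 C; CCF4 dye 2 h RT; fluorescence. IC50 and efficacy from Hill fits, normalized to E2 and DMSO.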

Assay [19] concerns the target Androgen receptor (Homo sapiens) (UniProt P10275). Put plainly: qHTS assay for small molecule agonists of androgen receptor signaling (AID 588515; active means well fitted curve in the direction sought with a large enough effect in the signal ratio, with a control signal flat; the % refers to the signal ratio; further: on the % scale 0 is the no-effect control and ±100 the full control effect). As to conditions: AR-UAS-bla HEK293, beta-lactamase ratio, agonist 16 h; stronger effect = higher value. The method in brief:
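EC50 and efficacy came from Hill fits of titrations (up to 92 uM) normalized to 30 nM R1881 as 100% and DMSO as 0%. Compound exposure was 16 h at 37 C on AR-UAS-bla HEK293 cells, with a 405/460/530 nm CCF4 fluorescence read.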

Assay [20] has the same target. Put plainly: qHTS assay for small molecule antagonists of androgen receptor signaling (AID 588516; active means well fitted curve in the direction sought with a large enough effect in the signal ratio, with a control signal flat, not every such curve was filed as active; the % refers to the signal ratio; further: on the % scale 0 is the no-effect control and ±100 the full control effect). The method in brief: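 HEK293 AR-UAS-bla cells, 10% dialyzed FBS medium; cpd titration + R1881 10 nM final, 16 h 37 C; CCF4 2 h RT; FRET ratio; IC50/efficacy via Hill fit.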

Sequence of Peroxisome proliferator-activated receptor delta (Homo sapiens) (Q03181 whole entry, looked up): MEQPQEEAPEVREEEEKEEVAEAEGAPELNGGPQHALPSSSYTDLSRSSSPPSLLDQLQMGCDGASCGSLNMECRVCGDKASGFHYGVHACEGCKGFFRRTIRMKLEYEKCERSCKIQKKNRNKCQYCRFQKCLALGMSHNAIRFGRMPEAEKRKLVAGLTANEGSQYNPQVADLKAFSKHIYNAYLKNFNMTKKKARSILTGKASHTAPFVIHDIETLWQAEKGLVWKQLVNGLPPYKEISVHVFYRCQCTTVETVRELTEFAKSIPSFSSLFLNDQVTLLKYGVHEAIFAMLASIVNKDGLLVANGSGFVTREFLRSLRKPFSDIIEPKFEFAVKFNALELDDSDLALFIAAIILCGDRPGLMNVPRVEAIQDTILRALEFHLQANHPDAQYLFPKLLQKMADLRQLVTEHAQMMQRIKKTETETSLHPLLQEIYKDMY
Sequence of Bile acid receptor (Homo sapiens) (Q96RI1 whole entry, looked up): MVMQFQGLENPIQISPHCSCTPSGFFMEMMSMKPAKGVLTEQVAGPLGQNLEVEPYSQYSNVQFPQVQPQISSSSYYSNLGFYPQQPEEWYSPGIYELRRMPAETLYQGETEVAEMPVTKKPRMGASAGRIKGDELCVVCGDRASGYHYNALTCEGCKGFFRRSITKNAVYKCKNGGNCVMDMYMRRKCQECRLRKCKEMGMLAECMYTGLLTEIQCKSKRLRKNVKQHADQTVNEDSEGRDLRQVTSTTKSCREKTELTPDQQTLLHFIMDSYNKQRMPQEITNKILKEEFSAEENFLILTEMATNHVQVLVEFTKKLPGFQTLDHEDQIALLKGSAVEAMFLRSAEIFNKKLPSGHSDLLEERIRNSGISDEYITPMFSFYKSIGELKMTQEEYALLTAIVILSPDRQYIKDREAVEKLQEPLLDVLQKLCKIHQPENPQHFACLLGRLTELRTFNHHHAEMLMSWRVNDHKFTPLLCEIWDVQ
Sequence of Androgen receptor (Homo sapiens) (P10275 whole entry, looked up): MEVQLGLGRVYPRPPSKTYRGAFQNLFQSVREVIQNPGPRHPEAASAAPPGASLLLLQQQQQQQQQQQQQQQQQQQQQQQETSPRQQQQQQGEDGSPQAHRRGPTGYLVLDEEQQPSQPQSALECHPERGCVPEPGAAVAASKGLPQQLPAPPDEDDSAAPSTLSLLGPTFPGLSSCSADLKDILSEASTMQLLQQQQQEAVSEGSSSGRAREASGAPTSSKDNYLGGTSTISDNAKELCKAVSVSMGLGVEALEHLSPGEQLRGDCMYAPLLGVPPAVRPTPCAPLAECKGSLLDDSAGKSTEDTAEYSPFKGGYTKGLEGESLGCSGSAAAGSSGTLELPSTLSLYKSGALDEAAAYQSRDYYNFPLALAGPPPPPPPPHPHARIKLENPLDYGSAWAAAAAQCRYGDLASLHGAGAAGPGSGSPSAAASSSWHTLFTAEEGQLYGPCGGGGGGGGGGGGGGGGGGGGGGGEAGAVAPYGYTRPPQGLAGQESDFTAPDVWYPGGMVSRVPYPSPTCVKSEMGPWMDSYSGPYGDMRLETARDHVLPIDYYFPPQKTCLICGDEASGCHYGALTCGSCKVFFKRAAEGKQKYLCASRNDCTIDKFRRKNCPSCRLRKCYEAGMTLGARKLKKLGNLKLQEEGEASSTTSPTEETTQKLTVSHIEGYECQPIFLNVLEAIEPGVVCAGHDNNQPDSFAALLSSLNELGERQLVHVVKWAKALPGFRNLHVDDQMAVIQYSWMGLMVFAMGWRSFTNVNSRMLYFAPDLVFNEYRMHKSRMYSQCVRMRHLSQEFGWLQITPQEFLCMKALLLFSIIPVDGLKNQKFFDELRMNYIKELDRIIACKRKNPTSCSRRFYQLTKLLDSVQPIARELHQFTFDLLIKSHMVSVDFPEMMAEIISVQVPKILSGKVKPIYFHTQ
Sequence of Vitamin D3 receptor (Homo sapiens) (P11473 whole entry, looked up): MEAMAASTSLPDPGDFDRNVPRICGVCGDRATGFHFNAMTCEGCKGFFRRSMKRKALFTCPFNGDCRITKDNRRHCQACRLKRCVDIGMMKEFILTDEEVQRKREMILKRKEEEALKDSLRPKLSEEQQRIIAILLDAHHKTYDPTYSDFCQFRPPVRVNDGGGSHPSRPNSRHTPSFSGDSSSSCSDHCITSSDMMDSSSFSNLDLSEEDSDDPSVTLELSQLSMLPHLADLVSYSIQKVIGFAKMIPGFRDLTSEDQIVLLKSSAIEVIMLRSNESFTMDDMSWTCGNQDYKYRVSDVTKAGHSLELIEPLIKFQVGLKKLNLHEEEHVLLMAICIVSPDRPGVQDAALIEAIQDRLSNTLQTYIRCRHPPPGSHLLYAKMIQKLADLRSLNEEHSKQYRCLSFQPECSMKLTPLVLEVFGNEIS
Sequence of Glucocorticoid receptor (Homo sapiens) (P04150 whole entry, looked up): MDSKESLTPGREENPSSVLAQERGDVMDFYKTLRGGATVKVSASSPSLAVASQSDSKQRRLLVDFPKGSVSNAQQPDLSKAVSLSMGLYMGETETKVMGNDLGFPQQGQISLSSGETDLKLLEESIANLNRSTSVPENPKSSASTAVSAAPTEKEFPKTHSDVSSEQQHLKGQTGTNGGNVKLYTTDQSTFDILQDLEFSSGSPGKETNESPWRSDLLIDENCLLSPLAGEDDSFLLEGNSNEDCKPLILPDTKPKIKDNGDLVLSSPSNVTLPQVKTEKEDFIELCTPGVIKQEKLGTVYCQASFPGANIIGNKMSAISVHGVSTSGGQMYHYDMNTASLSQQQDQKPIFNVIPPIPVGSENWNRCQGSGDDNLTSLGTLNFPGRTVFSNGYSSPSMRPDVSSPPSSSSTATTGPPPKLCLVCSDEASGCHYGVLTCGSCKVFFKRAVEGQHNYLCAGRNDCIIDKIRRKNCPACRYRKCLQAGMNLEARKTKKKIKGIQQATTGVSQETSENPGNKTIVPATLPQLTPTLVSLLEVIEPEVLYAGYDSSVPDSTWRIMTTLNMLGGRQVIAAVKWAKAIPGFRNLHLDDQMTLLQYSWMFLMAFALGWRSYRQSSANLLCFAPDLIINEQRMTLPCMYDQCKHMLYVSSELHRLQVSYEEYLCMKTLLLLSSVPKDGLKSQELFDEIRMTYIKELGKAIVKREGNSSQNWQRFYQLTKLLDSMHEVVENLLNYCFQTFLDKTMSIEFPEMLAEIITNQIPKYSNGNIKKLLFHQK
Sequence of Estrogen receptor (Homo sapiens) (P03372 whole entry, looked up): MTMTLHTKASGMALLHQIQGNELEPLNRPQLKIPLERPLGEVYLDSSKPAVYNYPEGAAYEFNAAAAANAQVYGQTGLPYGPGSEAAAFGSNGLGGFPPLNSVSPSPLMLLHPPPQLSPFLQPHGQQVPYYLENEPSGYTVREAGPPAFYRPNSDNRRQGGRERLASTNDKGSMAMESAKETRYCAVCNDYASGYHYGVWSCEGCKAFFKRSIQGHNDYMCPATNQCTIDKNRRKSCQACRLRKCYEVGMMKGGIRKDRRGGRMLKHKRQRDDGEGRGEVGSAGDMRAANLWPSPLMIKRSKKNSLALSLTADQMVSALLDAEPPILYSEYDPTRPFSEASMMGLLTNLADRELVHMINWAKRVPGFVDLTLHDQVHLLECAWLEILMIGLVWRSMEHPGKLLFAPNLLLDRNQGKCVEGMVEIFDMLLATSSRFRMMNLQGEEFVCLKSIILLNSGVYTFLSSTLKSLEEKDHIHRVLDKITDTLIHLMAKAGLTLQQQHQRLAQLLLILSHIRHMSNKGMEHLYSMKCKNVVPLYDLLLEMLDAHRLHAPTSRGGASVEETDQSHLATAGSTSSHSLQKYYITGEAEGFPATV
Sequence of Peroxisome proliferator-activated receptor gamma (Homo sapiens) (P37231 whole entry, looked up): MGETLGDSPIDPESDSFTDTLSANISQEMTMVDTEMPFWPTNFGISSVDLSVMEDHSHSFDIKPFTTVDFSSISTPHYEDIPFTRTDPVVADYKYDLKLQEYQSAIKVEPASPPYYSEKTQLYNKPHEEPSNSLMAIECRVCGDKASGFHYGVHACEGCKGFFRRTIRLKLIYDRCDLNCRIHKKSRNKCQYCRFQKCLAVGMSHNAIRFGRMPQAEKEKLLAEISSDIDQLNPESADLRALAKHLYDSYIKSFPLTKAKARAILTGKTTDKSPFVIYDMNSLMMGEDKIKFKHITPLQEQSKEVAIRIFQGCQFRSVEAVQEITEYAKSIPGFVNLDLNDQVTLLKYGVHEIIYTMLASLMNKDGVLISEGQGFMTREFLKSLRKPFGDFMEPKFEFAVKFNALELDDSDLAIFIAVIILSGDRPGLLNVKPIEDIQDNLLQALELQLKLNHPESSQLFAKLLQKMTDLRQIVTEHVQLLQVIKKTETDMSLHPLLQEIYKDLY

For the compound `C=Cc1ccc(C=C)cc1`, the Potency result in assay [1], in [2], in assay [3], in [5], in assay [6] and in assay [8] was “inactive” in each case. For the same compound, the Potency entry in assay [12] is “inactive”. For the same compound, the compound was called inactive in [4], in [7], in assay [9], in [10], in assay [13] and in assay [14]. Moreover, in assay [15], the compound was called inactive. In [11], the max response was -5.46%.
Take `Cc1ccc(Cl)cc1N`: the Potency result in assay [1], in [2], in assay [3], in assay [5], in assay [6] and in assay [12] was “inactive” throughout. Further, the call in assay [4], in [7], in assay [9], in assay [10], in assay [13] and in [17] was inactive. For the same compound, the result in [14] and in assay [15] was inactive. Besides, the activation in assay [16] was -7.53% (inactive). Further, the max response in assay [11] is -18.2%.
For the compound `Cc1ccco1`, the Potency result in [1], in [2] and in [6] was “inactive” throughout. For the same compound, the result in [7], in assay [18], in [13], in assay [17], in assay [14] and in [15] was inactive. Also, the activation in assay [16] is -1.2% (inactive).
In the case of `CC/C=C1/OC(=O)c2ccccc21`, the Potency result in assay [1], in assay [3], in assay [5], in assay [6] and in [12] was “inactive” throughout. The result in [4], in [7], in assay [20], in [10], in assay [13] and in assay [14] was inactive. Also, the call in assay [15] was inactive. For the same compound, the activation in [19] is 15.6% (inactive); in [16], -3.66% (inactive). In assay [11], the max response came to 6.22%.
As for `CC(=O)CC(C)C`, the Potency entry in assay [1], in [2], in assay [3], in assay [5], in assay [6] and in [12] was “inactive” throughout. The compound was classed as inactive in [4], in assay [7], in assay [20], in [9], in [10] and in [13]. For the same compound, the compound was classed as inactive in assay [14] and in [15]. Moreover, the results for the activation in assay [19] and in [16] were 2.1% (inactive) and 21.2% (inactive), respectively. Further, in [11], the max response is 19.2%.
As to `CC(=O)C1(C)CC2=C(CCCC2(C)C)CC1C` (configuration not stated), the Potency entry in [1], in [2], in [3], in assay [5], in [6] and in assay [12] was “inactive” each time. The compound was called inactive in [4], in [7], in [14] and in assay [15]. The results for the activation in assay [19] and in [16] were -4.48% (inactive) and -5.53% (inactive), respectively. Besides, the max response in assay [11] turned out to be 12.6%.
`OC/C(Br)=C(\Br)CO`: the Potency result in assay [1], in assay [2], in assay [3], in assay [5] and in assay [6] was “inactive” in each case. In addition, the outcome in assay [7], in assay [18], in assay [10], in [13], in [17] and in assay [14] was inactive. Also, the call in [15] was inactive.
With `CCCOCC(C)O` (configuration not stated), the Potency entry in assay [1], in assay [2], in assay [3], in assay [5], in [6] and in assay [12] was “inactive” throughout. Also, the outcome in assay [4], in assay [7], in [13], in assay [17] and in [14] was inactive. For the same compound, the activation in assay [19] is -4.67% (inactive). Further, the max response in assay [11] was -0.284%.
Take `CC/C=C/C#N`: the Potency entry in assay [1], in assay [2], in assay [3] and in [6] was “inactive” throughout. Also, the compound was called inactive in [4], in assay [7], in assay [18], in assay [10], in assay [17] and in [14]. The compound was classed as inactive in [15]. The activation in assay [16] is -1.94% (inactive). Further, in assay [11], the max response is 12.5%.
For `Cc1ccc2nc(-c3ccc(N)cc3)sc2c1S(=O)(=O)O`, the Potency result in [1], in assay [3], in assay [5] and in [6] was “inactive” throughout. The compound was called inactive in assay [4], in assay [7], in [18], in assay [17] and in [14]. The activation in assay [16] was 22.8% (inactive).
Consider `c1ccc2c(c1)Oc1ccccc1S2`, for which the Potency entry in [1], in [2], in assay [3], in [5], in [6] and in [12] was “inactive” in each case. Moreover, the result in assay [4], in [7], in [18], in [10], in assay [14] and in assay [15] was inactive. For the same compound, in assay [11], the max response was found to be 19.7%.

The record behind these values is PubChem BioAssay (NCATS).
